The text below walks through data of the supplement of paper PMC12819154, “High-throughput peptide-centric local stability assay extends protein–ligand identification to membrane proteins, tissues and bacteria” (Nature Structural & Molecular Biology, 2025).

Chain of UniProt Q13188 (Q13188 whole entry): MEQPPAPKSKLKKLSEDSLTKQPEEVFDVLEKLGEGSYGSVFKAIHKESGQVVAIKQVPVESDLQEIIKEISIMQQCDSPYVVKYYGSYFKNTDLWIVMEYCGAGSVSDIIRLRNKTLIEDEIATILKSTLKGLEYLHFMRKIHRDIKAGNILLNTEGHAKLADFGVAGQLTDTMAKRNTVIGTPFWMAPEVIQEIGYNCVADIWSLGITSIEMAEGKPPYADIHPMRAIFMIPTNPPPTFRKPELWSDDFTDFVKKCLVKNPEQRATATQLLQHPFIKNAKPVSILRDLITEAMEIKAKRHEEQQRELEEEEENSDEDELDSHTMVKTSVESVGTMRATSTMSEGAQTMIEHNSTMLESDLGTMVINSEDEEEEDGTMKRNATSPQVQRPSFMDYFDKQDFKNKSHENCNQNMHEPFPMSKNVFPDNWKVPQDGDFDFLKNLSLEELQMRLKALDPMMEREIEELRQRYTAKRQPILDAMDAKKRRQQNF
Chain of UniProt Q9Y6R4 (Q9Y6R4 whole entry): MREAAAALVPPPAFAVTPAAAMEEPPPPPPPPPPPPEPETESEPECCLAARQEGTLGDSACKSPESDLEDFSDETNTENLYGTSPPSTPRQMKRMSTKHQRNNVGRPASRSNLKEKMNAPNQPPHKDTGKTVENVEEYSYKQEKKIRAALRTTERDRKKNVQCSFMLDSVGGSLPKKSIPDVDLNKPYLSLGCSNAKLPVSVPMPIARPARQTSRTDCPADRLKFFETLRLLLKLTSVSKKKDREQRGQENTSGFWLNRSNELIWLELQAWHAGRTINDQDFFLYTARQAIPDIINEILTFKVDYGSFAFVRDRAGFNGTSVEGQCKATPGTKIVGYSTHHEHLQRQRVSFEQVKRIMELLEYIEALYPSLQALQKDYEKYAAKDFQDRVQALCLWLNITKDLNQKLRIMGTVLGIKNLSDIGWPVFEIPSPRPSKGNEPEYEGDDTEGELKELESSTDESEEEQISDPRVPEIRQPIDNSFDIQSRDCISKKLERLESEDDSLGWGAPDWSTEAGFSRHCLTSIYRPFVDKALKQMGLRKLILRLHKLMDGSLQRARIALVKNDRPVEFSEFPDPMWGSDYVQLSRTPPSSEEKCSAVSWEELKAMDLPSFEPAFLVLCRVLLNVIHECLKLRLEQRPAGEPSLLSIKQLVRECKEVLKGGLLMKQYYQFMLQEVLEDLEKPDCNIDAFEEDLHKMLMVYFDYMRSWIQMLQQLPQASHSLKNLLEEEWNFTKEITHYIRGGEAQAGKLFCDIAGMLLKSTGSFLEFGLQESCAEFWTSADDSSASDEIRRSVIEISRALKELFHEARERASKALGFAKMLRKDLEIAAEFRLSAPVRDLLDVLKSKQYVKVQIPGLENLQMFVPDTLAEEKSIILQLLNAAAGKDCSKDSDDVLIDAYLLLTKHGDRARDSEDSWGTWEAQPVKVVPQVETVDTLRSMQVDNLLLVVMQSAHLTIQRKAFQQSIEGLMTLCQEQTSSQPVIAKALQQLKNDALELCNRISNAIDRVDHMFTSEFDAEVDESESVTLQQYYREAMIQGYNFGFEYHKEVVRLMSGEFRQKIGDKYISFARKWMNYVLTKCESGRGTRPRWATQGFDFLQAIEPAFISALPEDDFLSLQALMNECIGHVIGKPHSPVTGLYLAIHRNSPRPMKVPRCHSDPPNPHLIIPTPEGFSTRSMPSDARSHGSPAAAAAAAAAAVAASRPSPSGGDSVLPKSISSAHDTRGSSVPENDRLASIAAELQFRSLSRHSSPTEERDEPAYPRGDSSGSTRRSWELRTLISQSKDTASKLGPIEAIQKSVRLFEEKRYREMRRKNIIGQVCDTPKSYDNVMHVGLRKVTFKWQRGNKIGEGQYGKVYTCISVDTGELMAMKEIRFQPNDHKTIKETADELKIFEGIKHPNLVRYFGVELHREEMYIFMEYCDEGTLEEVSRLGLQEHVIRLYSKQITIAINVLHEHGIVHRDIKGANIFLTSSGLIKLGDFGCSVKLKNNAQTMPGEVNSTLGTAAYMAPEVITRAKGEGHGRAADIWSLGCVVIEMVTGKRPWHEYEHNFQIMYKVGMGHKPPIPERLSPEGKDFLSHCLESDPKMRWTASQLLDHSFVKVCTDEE
Chain of UniProt Q8IVH8 (Q8IVH8 whole entry): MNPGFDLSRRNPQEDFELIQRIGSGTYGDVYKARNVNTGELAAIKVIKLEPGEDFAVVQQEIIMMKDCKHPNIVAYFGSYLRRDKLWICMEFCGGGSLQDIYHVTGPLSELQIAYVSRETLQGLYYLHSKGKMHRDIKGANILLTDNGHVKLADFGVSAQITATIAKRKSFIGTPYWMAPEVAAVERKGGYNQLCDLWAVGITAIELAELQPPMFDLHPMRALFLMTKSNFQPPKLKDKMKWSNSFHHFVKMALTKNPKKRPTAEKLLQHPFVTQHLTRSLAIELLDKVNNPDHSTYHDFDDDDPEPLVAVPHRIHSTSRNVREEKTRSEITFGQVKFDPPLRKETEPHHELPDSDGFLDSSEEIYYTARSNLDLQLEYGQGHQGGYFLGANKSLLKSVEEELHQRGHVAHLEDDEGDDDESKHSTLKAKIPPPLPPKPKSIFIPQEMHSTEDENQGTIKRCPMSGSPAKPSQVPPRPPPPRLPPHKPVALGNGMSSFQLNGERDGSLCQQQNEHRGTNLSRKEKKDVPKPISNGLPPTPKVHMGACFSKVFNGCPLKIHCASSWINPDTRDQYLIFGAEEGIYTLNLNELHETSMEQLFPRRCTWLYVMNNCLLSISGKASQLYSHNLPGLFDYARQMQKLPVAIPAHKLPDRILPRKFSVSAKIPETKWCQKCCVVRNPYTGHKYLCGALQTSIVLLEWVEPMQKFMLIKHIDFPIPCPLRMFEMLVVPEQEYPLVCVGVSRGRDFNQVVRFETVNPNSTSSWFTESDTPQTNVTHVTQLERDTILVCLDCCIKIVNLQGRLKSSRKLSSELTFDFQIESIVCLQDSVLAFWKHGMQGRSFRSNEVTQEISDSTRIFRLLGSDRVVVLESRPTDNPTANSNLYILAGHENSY
Chain of UniProt P06737 (P06737 whole entry): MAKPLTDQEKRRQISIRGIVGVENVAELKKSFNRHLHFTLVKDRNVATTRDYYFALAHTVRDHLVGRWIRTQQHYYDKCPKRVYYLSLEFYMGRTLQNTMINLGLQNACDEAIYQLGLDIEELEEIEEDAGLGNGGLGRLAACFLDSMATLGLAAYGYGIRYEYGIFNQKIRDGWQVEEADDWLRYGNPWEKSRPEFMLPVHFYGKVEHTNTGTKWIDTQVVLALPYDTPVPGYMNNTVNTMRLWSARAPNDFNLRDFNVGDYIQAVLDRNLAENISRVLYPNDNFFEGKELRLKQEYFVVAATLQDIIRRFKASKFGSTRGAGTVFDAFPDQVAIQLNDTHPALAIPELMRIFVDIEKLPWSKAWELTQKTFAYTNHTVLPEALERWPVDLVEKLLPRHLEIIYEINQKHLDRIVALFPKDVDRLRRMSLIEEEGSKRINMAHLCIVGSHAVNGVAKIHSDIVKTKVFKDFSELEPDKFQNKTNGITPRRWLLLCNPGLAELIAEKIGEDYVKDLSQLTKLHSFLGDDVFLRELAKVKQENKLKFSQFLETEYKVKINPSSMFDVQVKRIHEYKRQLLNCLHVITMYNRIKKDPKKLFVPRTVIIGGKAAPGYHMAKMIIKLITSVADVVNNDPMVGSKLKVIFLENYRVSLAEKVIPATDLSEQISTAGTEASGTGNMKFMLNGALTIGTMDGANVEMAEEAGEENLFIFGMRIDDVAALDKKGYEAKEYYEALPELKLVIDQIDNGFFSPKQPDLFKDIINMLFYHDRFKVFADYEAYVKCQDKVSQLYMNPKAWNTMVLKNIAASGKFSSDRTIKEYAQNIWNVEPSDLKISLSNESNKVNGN
Chain of UniProt P23458 (P23458 whole entry): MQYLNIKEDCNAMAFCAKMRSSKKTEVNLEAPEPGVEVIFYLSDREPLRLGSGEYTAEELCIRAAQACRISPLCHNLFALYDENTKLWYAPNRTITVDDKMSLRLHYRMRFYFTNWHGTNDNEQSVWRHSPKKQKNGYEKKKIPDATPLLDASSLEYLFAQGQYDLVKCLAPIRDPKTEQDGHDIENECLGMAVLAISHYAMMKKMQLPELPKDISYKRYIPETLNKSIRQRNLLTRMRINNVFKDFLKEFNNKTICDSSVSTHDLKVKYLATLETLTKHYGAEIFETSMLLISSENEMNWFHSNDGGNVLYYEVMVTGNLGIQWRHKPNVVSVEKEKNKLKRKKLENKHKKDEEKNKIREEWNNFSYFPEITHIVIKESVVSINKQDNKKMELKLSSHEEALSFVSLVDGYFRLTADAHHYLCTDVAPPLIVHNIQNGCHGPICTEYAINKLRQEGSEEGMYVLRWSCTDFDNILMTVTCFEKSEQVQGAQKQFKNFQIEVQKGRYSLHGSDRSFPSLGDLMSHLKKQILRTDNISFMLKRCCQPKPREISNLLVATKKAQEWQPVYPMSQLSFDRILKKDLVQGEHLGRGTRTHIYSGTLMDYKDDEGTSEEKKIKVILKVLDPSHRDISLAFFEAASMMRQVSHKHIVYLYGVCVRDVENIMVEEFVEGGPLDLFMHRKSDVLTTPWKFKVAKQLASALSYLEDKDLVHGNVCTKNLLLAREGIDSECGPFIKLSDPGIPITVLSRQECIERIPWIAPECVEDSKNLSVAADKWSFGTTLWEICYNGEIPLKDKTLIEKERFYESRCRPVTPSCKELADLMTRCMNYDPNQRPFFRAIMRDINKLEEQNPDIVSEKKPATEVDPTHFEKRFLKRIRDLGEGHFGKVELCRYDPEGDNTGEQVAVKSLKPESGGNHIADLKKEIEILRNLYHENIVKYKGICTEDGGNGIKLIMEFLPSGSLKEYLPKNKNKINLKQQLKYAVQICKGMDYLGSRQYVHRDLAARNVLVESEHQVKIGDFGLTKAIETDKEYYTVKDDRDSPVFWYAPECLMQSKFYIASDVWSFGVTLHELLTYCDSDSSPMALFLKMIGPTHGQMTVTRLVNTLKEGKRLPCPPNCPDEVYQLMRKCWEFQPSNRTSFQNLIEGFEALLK

Compound in this experiment: Cc1nc(Nc2ncc(C(=O)Nc3c(C)cccc3Cl)s2)cc(N2CCN(CCO)CC2)n1 [dasatinib]
The experiment can be described thus: log2 fold change of tryptic peptide abundance, ligand vs vehicle (limited proteolysis) (log2 ratio); higher = more trypsin-susceptible (destabilized). The note with it: ligand concentration: 5 uM; sample: K562 cleared lysate.
As for “UniProt Q02750 (peptide sequence: SYMSPER, peptide start residue: 228)”, the log2 fold change was 1.37. The value for “UniProt Q16512 (peptide sequence: VLLSEFRPSGELFAIK, peptide start residue: 629)” was 1.18; that for “AASDHPPT (peptide sequence: IGQFVFAR, peptide start residue: 48) (UniProt Q9NRN7)” was -0.547. Then “UniProt Q9P289 (peptide sequence: GSFGEVFK, peptide start residue: 33)”, with -0.606.

As to “UniProt P07947 (peptide sequence: LTTVCPTVKPQTQGLAK, peptide start residue: 251)”, the log2 fold change is 2.59. Then “MAP4K5 (peptide sequence: LLTHTFVAQPGLSR, peptide start residue: 271) (UniProt Q9Y4K4)”, with -0.838; and “UniProt Q9Y2U5 (peptide sequence: LLGQGAFGR, peptide start residue: 361)”, with -0.631; and “MAPK14 (peptide sequence: DLLIDEWK, peptide start residue: 331) (UniProt Q16539)”, with -1.32.

As for “FECH (peptide sequence: LFLDRDLMTLPIQNK, peptide start residue: 92) (UniProt P22830)”, the log2 fold change is -0.278.

Turning to “ULK3 (peptide sequence: VIELPLRPLLSR, peptide start residue: 230) (UniProt Q6PHR2)”, the log2 fold change was -0.336. Then “PAK2 (peptide sequence: LLQTSNITK, peptide start residue: 105) (UniProt Q13177)”, with 0.206; and “MAP4K3 (peptide sequence: RNPQEDFELIQR, peptide start residue: 10) (UniProt Q8IVH8)”, with -1.06; and “GAK (peptide sequence: AIIQEVCFMK, peptide start residue: 81) (UniProt O14976)”, with -2.44. Turning to “ABL2 (peptide sequence: NCLVGENHVVK, peptide start residue: 414) (UniProt P42684)”, the log2 fold change is -2.95. The value for “UniProt Q13163 (peptide sequence: DVKPSNMLVNTR, peptide start residue: 283)” was 1.77; that for “RIPK2 (peptide sequence: KTEYPDVAWPLR, peptide start residue: 110) (UniProt O43353)” was -1.34; that for “UniProt Q13043 (peptide sequence: ATATQLLQHPFVR, peptide start residue: 270)” was -0.627. For “PYGL (peptide sequence: NLAENISR, peptide start residue: 271) (UniProt P06737)”, the log2 fold change was -0.422. Turning to “SYK (peptide sequence: GSEVTAMLEKGER, peptide start residue: 578) (UniProt P43405)”, the log2 fold change was -0.709. Then “UniProt Q13188 (peptide sequence: AGNILLNTEGHAK, peptide start residue: 152)”, with -0.627. The value for “TNK1 (peptide sequence: VADFGLVRPLGGAR, peptide start residue: 261) (UniProt Q13470)” was -0.538; that for “ADK (peptide sequence: TGCTFPEKPDFH, peptide start residue: 351) (UniProt P55263)” was -0.858. Then “UniProt Q8N4C8 (peptide sequence: NIATYYGAFIK, peptide start residue: 81)”, with -0.397. As to “UniProt Q16513 (peptide sequence: IFETVNSVR, peptide start residue: 708)”, the log2 fold change was found to be 0.751.

On to “JAK1 (peptide sequence: NVLVESEHQVK, peptide start residue: 1008) (UniProt P23458)”, for which the log2 fold change was -1.51. Then “ABHD4 (peptide sequence: VAGPWGPGLVQR, peptide start residue: 209) (UniProt Q8TB40)”, with 0.933. Regarding “TYK2 (peptide sequence: EITQLSHLGQGTR, peptide start residue: 588) (UniProt P29597)”, the log2 fold change is -1.29. Then “UniProt Q9Y2K2 (peptide sequence: IGYYEIDR, peptide start residue: 63)”, with -1.83; and “Jak2 (peptide sequence: VLPQDKEYYK, peptide start residue: 1000) (UniProt O60674)”, with -0.993; and “MAP3K4 (peptide sequence: LGDFGCSVK, peptide start residue: 1479) (UniProt Q9Y6R4)”, with -1.67. The value for “TEC (peptide sequence: GCLLNFLR, peptide start residue: 448) (UniProt P42680)” was -2.98; that for “ILK (peptide sequence: DFNEECPR, peptide start residue: 234) (UniProt Q13418)” was 0.893; that for “LIMK2 (peptide sequence: GFFGQAIK, peptide start residue: 340) (UniProt P53671)” was -1.19. Regarding “PPAT (peptide sequence: TFIQPNMR, peptide start residue: 356) (UniProt Q06203)”, the log2 fold change was -0.503. Then “PYGB (peptide sequence: GLAGLGDVAEVR, peptide start residue: 18) (UniProt P11216)”, with -0.49; and “MAPK11 (peptide sequence: ILDFGLAR, peptide start residue: 167) (UniProt Q15759)”, with -0.259.

On to “CSK (peptide sequence: SGWALNMK, peptide start residue: 186) (UniProt P41240)”, for which the log2 fold change is -0.697. Then “UniProt P46781 (peptide sequence: ELLTLDEKDPRR, peptide start residue: 59)”, with -0.304. As to “UniProt P36507 (peptide sequence: KLEELELDEQQKK, peptide start residue: 40)”, the log2 fold change was 0.445.

As for “UniProt Q8NI60 (peptide sequence: VALLDFGATR, peptide start residue: 503)”, the log2 fold change is -0.968.
